From the supplement of paper PMC4709259
Structures can show the parent of a compound that is named as a salt. ± gives the standard deviation.

Tested on: Jurkat
Assay: cell count relative to DMSO control (fraction of control); higher = more cells (less growth inhibition)
Details: 48 h

Row | SMILES | cell count
1 | CC(=O)OCC(=O)[C@@]1(O)CC[C@H]2[C@@H]3CCC4=CC(=O)CC[C@]4(C)[C@@]3(F)[C@@H](O)C[C@@]21C [Fludrocortisone Acetate] (concentration: 25 µM) | 0.63 ± 0.033
2 | COCC1=C(C(=O)OC(C)OC(=O)OC(C)C)N2C(=O)[C@@H](NC(=O)/C(=N\OC)c3csc(N)n3)[C@H]2SC1 (stereo partly drawn) [Cefpodoxime Proxetil] (concentration: 25 µM) | 0.872 ± 0.045
3 | Clc1ccc2c(c1)CCc1cccnc1C2=C1CCNCC1 [Desloratadine] (concentration: 25 µM) | 0.702 ± 0.045
4 | CN(C)CC/C=C1/c2ccccc2COc2ccc(CC(=O)O)cc21 [Olopatadine] (concentration: 25 µM) | 0.929 ± 0.1
5 | C[C@H]1O[C@@H](O[C@H]2[C@@H](O)C[C@H](O[C@H]3[C@@H](O)C[C@H](O[C@H]4CC[C@@]5(C)[C@H](CC[C@@H]6[C@@H]5C[C@@H](O)[C@]5(C)[C@@H](C7=CC(=O)OC7)CC[C@]65O)C4)O[C@@H]3C)O[C@@H]2C)C[C@H](O)[C@@H]1O [Digoxin] (concentration: 25 nM) | 0.175 ± 0.093
6 | C[C@H](CS)C(=O)N1CCC[C@H]1C(=O)O [Captopril] (concentration: 25 µM) | 1.01 ± 0.099
7 | CO[C@H]1O[C@@H]2O[C@@]3(C)CC[C@H]4[C@H](C)CC[C@@H]([C@H]1C)[C@@]24OO3 [Artemether] (concentration: 25 µM) | 0.632 ± 0.0091
8 | Cc1ccnc2c1NC(=O)c1cccnc1N2C1CC1 [Nevirapine] (concentration: 25 µM) | 0.476 ± 0.11
9 | CCc1cc(C(N)=S)ccn1 [Ethionamide] (concentration: 25 µM) | 1.05 ± 0.1
10 | Nc1nc(Cl)nc2c1ncn2[C@@H]1O[C@H](CO)[C@@H](O)[C@@H]1F [Clofarabine] (concentration: 25 nM) | 0.26 ± 0.073
11 | CN1CCCC(n2nc(Cc3ccc(Cl)cc3)c3ccccc3c2=O)CC1 (stereo not drawn) [Azelastine·HCl] (concentration: 25 µM) | 0.457 ± 0.02
12 | C[C@]12CCC(=O)C=C1[C@@H]1C[C@@H]1[C@H]1[C@@H]3[C@@H]4C[C@@H]4[C@@]4(CCC(=O)O4)[C@@]3(C)CC[C@@H]12 [Drospirenone] (concentration: 25 µM) | 0.692 ± 0.11
13 | CC(=O)N1CCN(c2ccc(OCC3COC(Cn4ccnc4)(c4ccc(Cl)cc4Cl)O3)cc2)CC1 (stereo not drawn) [Ketoconazole] (concentration: 25 µM) | 0.564 ± 0.035
14 | CN(Cc1ccc(C(C)(C)C)cc1)Cc1cccc2ccccc12 [Butenafine·HCl] (concentration: 25 µM) | 0.793 ± 0.076
15 | COCCCC/C(=N\OCCN)c1ccc(C(F)(F)F)cc1 [Fluvoxamine Maleate] (concentration: 25 µM) | 0.866 ± 0.083
16 | CN(CCOc1ccc(CC2SC(=O)NC2=O)cc1)c1ccccn1 (stereo not drawn) [Rosiglitazone] (concentration: 25 µM) | 0.718 ± 0.069
17 | CC[C@]1(O)C[C@H]2CN(CCc3c([nH]c4ccccc34)[C@@](C(=O)OC)(c3cc4c(cc3OC)N(C=O)[C@H]3[C@@](O)(C(=O)OC)[C@H](OC(C)=O)[C@]5(CC)C=CCN6CC[C@]43[C@@H]65)C2)C1 [Vincristine Sulfate] (concentration: 25 nM) | 0.083 ± 0.066
18 | Cn1c(=O)c2nc[nH]c2n(C)c1=O [Theophylline] (concentration: 25 µM) | 1.05 ± 0.031
19 | COCCCOc1ccnc(C[S+]([O-])c2nc3ccccc3[nH]2)c1C (stereo not drawn) [Rabeprazole·Na] (concentration: 25 µM) | 0.523 ± 0.06
20 | C[C@](N)(Cc1ccc(O)c(O)c1)C(=O)O [Methyldopa Sesquihydrate (L-Α-Methyl-Dopa Sesquihyrate)] (concentration: 25 µM) | 0.834 ± 0.052
21 | Cc1onc(-c2ccccc2Cl)c1C(=O)N[C@@H]1C(=O)N2[C@@H]1SC(C)(C)[C@@H]2C(=O)O [Cloxacillin·Na] (concentration: 25 µM) | 0.703 ± 0.056
22 | O=C(O[C@@H]1C[C@@H]2C[C@H]3C[C@H](C1)N2CC3=O)c1c[nH]c2ccccc12 [Dolasetron] (concentration: 25 µM) | 0.29 ± 0.053
23 | CN1CCc2cccc3c2[C@H]1Cc1ccc(O)c(O)c1-3 [Apomorphine·HCl Hemihydrate] (concentration: 2.5 µM) | 0.444 ± 0.071
